Source: PubChem
DRD3 agonist: agonists of human D3 dopamine receptor | D3R DiscoveRx beta-arrestin cells, luminescence, 90 min | max activation, % | hit rate 0.58% among 410,000 | P35462; in the data active means max activation above about 30%; further: 0% is about no effect
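Cells at 1500/well, incubated overnight, then treated with pinned compounds (dopamine as control) for 90 min at 37 degrees C. DiscoveRx reagent added for 30 - 60 minutes at room temperature; luminescence read.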
TDP1 cell noCPT: qHTS for Inhibitors of human tyrosyl-DNA phosphodiesterase 1 (TDP1): qHTS in cells in absence of CPT; Potency, µM (doses to about 46.2 µM), for inactives: at the top dose activity change, negative = growth inhibition, most hits filed as inhibitors; hit rate 15% among 420,000; DT40 Tdp1-/- hTDP1 cells, no CPT, ATP luminescence, 48 h; AID 686978, 2013; further: potency means the concentration at half of the fitted maximal effect; on the % scale 0 is the no-effect control and ±100 the full control effect; nearly all actives have a fitted effect of over 55% in size
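Chicken DT40 Tdp1-/- cells stably complemented with human TDP1 were seeded at 400 cells/well with DMSO in place of 20 nM camptothecin. After compound pinning, cells grew at least 48 hr at 37 °C; viability read by CellTiter-Glo luminescence.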
DRD3 antagonist: antagonists of human D3 dopamine receptor; hit rate 2.5% among 360,000; P35462; D3R cells, DiscoveRx beta-arrestin luminescence, antagonist mode; stronger effect = lower value; max response, negative = inhibition, %; AID 652054; in the data active means max response below about -50%; inconclusive means no clear call, values can overlap the other calls; further: on the % scale 0 is the no-effect control and ±100 the full control effect
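Cells expressing the human receptor were seeded at 1500 cells/well, incubated overnight at 37 degrees C in 5% CO2, then exposed to library compounds with dopamine controls for 90 minutes at 37 degrees C before luminescent detection.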
TDP1 cell CPT: growth inhibition of DT40 Tdp1-/-;hTDP1 cells with camptothecin (screen for TDP1 inhibitors). Potency, µM (series often up to 46.2 µM), for the others: at the highest dose activity change, negative = growth inhibition, usual class: inhibitors. hit rate 12% among 420,000. chicken DT40 Tdp1-/-;hTDP1 cells + 20 nM CPT, ATP luminescence, 48 h; further: potency means the concentration at half of the fitted maximal effect; on the % scale 0 is the no-effect control and ±100 the full control effect; nearly all actives have a fitted effect of over 55% in size
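Chicken DT40 Tdp1-/- cells complemented with human TDP1, 400 cells/well, exposed to compounds plus 20 nM camptothecin for at least 48 h at 37 C; viability read as ATP content by CellTiter-Glo luminescence.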
ClpP mod: qHTS Assay for Activators of ClpP. purified B. subtilis ClpP, FRET peptide cleavage, 20 min. Potency, µM (doses to about 57.5 µM), for inactives: at the top dose activity change, negative = active. hit rate 1.9% among 340,000. AID 651965, 2013; active means well fitted falling curve with a large enough effect; inconclusive means small, poorly fitted or top-dose-only effect; inactive means no such curve, though single readings can be large or run the other way; further: potency means the concentration at half of the fitted maximal effect; the source files actives as falling curves though it sought activators and does not explain the sign; nearly all actives have a fitted effect of over 65% in size
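FRET quenching reversal measured ClpP activation: 10 microg/mL B. subtilis ClpP at pH 8 with the FRET-FV decapeptide, read at 430 nm after 320 nm excitation. The 20-min minus 0-min signal was scaled between DMSO/no-enzyme wells and ADEP (5.8 microM final).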
IL1B secr inh: inflammasome signaling inhibition, IL-1 beta readout | activity change, % at 57.5 µM | hit rate 4.7% among 360,000 | THP-1 LPS/ATP IL-1B secretion, AlphaLISA, 16 h; stronger effect = lower value; in the data active means activity change below about -50%; inconclusive means mostly about -30% to -49%; further: on the % scale 0 is the no-effect control and ±100 the full control effect
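Secreted IL-1B measured by AlphaLISA bead assay after 16 h compound exposure of THP-1 cells; compounds (final up to 57.5 uM) added 1 h before LPS (250 ng/mL) and ATP (1.25 mM) stimulation; lower signal means less secretion.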
Starred values were filed as active, the others as inactive; i = inactive; ? = inconclusive; / = no result given. Shown are actives, neighbours in structure and some others; about 21% of the full set was active somewhere. Unless noted, the call rests on the fitted dose curve; in most records, active means well fitted inhibition curve with a large enough effect; inconclusive means small, poorly fitted or top-dose-only effect; inactive means flat fitted curve, though single readings scatter.

SMILES | DRD3 agonist | TDP1 cell noCPT | DRD3 antagonist | TDP1 cell CPT | ClpP mod | IL1B secr inh
CCOc1ccc(N2CC(NC(=O)C3CCCCC3)CC2=O)cc1 (configuration not stated) | 14 | -2% | / | -7% | 0% | /
COc1ccc(OCC(O)Cn2ccnc2C)cc1 (configuration not stated) | -11 | -26% | 10 | -2% | 1% | -11
COc1ccc(-c2cc(C(=O)N3CCN(c4ccccc4OC)CC3)no2)cc1OC | -1 | 21µM* | 0 | -15% | / | -7
Nc1ccc2c(c1)OCCOCCOCCOCCOCCO2 | -3 | 0% | -2 | -4% | -2% | 23
COc1cc(O)c(C(=O)/C=C/c2ccccc2)c(OC)c1 | 4 | 18µM* | 38 | 15µM* | 7% | -106*
CCCCCC(=O)N/N=C(\C)c1ccccn1 | -11 | 5.8µM* | -2 | 5.8µM* | 1% | 47
COc1ccc([C@H]2CC(=O)C=C(c3ccc(C)cc3)C2)cc1OC | 2 | ? | 22 | 18µM* | 1% | -13
COc1cccc(-c2cc(C(=O)NCCCN3CCOCC3)no2)c1 | -1 | -9% | 7 | 20% | 0% | 4
CC1CC[C@@]2(OC1)OC1CC3C4CC[C@H]5CC(O)CC[C@@]5(C)C4CC[C@]3(C)C1C2C (some centres not stated) | / | -3% | / | -10% | / | /
COC(=O)CN1C(=O)CSc2ccc(S(=O)(=O)Nc3cccc(C)c3)cc21 | 8 | 23µM* | / | ? | 0% | /
Cc1ccc(NC(=O)C(NS(=O)(=O)c2ccc3c(c2)CCC(=O)N3)c2ccccc2)cc1C (configuration not stated) | -11 | 13µM* | / | ? | -3% | /
COc1ccc(OCc2ccc(-c3nc(C#N)c(NCc4ccccc4)o3)o2)cc1 | 2 | ? | / | ? | 11µM* | /
Cc1ccc(Nc2cc(-c3ccccc3)nc3ncnn23)cc1 | -16 | ? | -19 | ? | -4% | -56*
CCCCNC(=O)c1c(-c2ccccc2)c(-c2ccccc2)nn(C)c1=O | 7 | ? | / | ? | 0% | /
N#Cc1ccccc1CN1C(=O)c2ccccc2Sc2ccc(C(=O)OCc3ccco3)cc21 | -8 | / | / | / | -3% | /
COc1ccc(CCNCc2ccc(-c3ccccc3)cc2)cc1OC | -18 | 23µM* | ? | ? | / | -90*
Cc1ccc2c(c1)N(S(=O)(=O)c1ccc(CN3C(=O)c4cccnc4C3=O)s1)CCO2 | -1 | 12% | 21 | -10% | 1% | 5
COc1ccc(O)c(C2Nc3ccccc3-n3c(-c4ccccc4)c4c(=O)n(C)c(=O)n(C)c4c32)c1 (configuration not stated) | 45* | 18µM* | / | 9.2µM* | 4% | /
CC(C)c1ccc(NC(=O)C(c2ccccc2)N(Cc2ccco2)C(=O)CC2NC(=O)NC2=O)cc1 (configuration not stated) | 5 | -7% | 2 | 6% | / | -56*
Cc1cc(C(=O)N/N=C/c2ccc[nH]2)n[nH]1 | -1 | -13% | -16 | -5% | / | -3
CCOC(=O)N1C(=O)NC(=O)C1c1ccc(Cl)cc1 (configuration not stated) | -1 | -9% | 26 | -1% | -8% | 0
COc1ccc(CCNC(=O)c2cc3c(=O)n4cccc(C)c4nc3n(CC3CCCO3)c2=N)cc1 (configuration not stated) | 2 | 10µM* | 8 | 3.3µM* | ? | -11
CCN(C(=O)c1cn(-c2ccc(OC)cc2)c(=O)c2ccccc12)c1cccc(Cl)c1 | -8 | 16µM* | / | 16µM* | -18% | /
COc1ccc(N2CCN(C(=O)COc3ccccc3)CC2)cc1 | 8 | -12% | 11 | -16% | -1% | 10
COc1cc(OC)c(N(C)C(=O)C2CCCN(c3ncnc4c3nc3n4CCCCC3)C2)cc1Cl (configuration not stated) | -11 | 21µM* | / | ? | -2% | /
SMILES | DRD3 agonist | TDP1 cell noCPT | DRD3 antagonist | TDP1 cell CPT | ClpP mod | IL1B secr inh
CCOc1ccc(-n2c(=S)sc3c(=O)n(-c4ccc(F)cc4)c(SCC(=O)O)nc32)cc1 | 1 | -1% | -11 | -16% | 2% | -13
COc1cc(NC(=O)CN2CCCN(S(=O)(=O)c3ccc(F)cc3)CC2)cc(OC)c1 | -13 | ? | / | ? | 0% | /
CCCCNC(=O)CNC(=O)c1nn(-c2ccc(OC)c(OC)c2)c(=O)c2ccccc12 | 0 | ? | 0 | -24% | 0% | 2
O=C(O)c1ccc2cccnc2c1O | -4 | -1% | -20 | 0% | / | 16
O=C(CN1CCN(CC(=O)Nc2ccccc2F)CC1)Nc1cccc(F)c1 | 3 | -25% | -6 | -22% | / | -10
CCN(CC)C[C@@H]1CCCCN1CC(=O)N1c2ccccc2C(=O)Nc2cccnc21 | / | -1% | / | 2% | / | /
COc1cc(OC)c2c(-c3cccc(-c4ccc(N(C)C)cc4)c3)cc(=O)oc2c1 | -21 | 1.2µM* | -21 | 1.8µM* | 1% | 65
O=C1CCC(C(=O)N2CCSCC2)CN1CCc1ccccc1 (configuration not stated) | 2 | 33% | -1 | -13% | -2% | 4
CCOC(=O)c1c(NC(=O)CSc2nc3cccnc3n2C)sc(C(C)=O)c1C | 5 | 13µM* | -11 | 18µM* | 1% | -2
Cc1nc2cc(NC(=O)Nc3ccccc3Cl)ccc2n1C | -6 | ? | -10 | -18% | / | ?
O=[N+]([O-])/C=C/c1cn(Cc2ccccc2)c2ccccc12 | -1 | 12µM* | -21 | 18µM* | 0% | -70*
O=C(O)CCc1[nH]c2ccccc2c1Sc1ccccc1 | -19 | 4% | -67* | -1% | -1% | 32
Cc1cccc(N2CCN(C(=O)c3ccccn3)CC2C)c1 (configuration not stated) | 3 | -18% | 23 | ? | / | 5
CN(C)CCOC(=O)c1ccc2[nH]c3c(c2c1)CSCC3 | -11 | -17% | 5 | -24% | / | -74*
Cc1ccc(O)c(-c2cc3ccccc3[nH]2)c1 | 6 | -36% | 15 | -6% | 14µM* | -13
